Among the data in PubChem BioAssay are z-score values, retold here.

The assay in a line: viability profiling in RPMI8226 myeloma cells – cell-based, resazurin fluorescence, basal, 24 h, PK04 Diversity Set, profiling panel (AID 1180).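 Note: RPMI8826 multiple myeloma cell line at 5000 cells per well; test concentration not given here.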 The note with it: higher = more signal.
On to `CC(C)(C)N1CC=CC23O[C@@H]4/C=C\CCCOC(=O)C4[C@H]2C(=O)N(CCCCCO)[C@@H]3C1=O` (stereo partly specified), for which the z-score was -0.119. With `COCCCNC(=O)[C@@]1(CCS(=O)(=O)c2ccccc2)COC(c2ccc(OCCCO)cc2)=N1` the figure was -0.508; with `O=C1NC(=O)C2C1C=CC(C(O)c1ccc(B(O)O)cc1)N2Nc1ccc(Cl)cc1Cl` (stereo unspecified), -1.78. For `CCOc1cc(C(O)C2C=CC3C(=O)N(c4ccccc4)C(=O)C3N2Nc2ccccc2F)ccc1O` (stereo unspecified), the z-score is -0.318.

Take `O=C1OCCC=C[C@H]2OC34C=CCN(c5ccc6ccccc6c5)C(=O)[C@H]3N(CCO)C(=O)[C@@H]4C12` (stereo partly specified): the z-score was -0.796.

For `CN(C)CCCNC(=O)[C@@]1(Cc2ccccc2I)c2ccccc2C(=O)N(C2CCCCC2)[C@H]1c1ccc(CO)cc1`, the z-score is -6.58. With `COc1ccc(C#Cc2ccc3c(c2)[C@]2(C(=O)N3)[C@H](C(=O)O)[C@H]3C(=O)O[C@H](c4ccccc4)[C@H](c4ccccc4)N3[C@@H]2c2ccccc2OCCO)cc1` the figure was -5.64; with `COCCOC(=O)N1C(=O)[C@@]2(c3cc(C#CC4(O)CCCCCC4)ccc31)[C@H](c1ccc(O)cc1)N1[C@H](c3ccccc3)[C@H](c3ccccc3)OC(=O)[C@H]1[C@@H]2C(=O)N1CCCCCCC1`, -0.196. With `[N-]=[N+]=Nc1ccccc1[C@@H]1OC(c2ccc(OCCCO)cc2)=N[C@]1(Cc1ccccc1)C(=O)NCCN1CCOCC1` the figure was -1.73.

In the case of `CCCCC(O)C1C=CC2C(=O)N(c3ccccc3)C(=O)C2N1Nc1ccccc1` (stereo unspecified), the z-score is -0.0096. For `CC=CC(O)C1C=CC2C(=O)NC(=O)C2N1Nc1ccc(Cl)cc1Cl` (stereo unspecified) the value was -1.68.
